From PubChem BioAssay AID1851 (National Center for Advancing Translational Sciences (NCATS), 2009)
About 5,700 (36%) of roughly 16,000 compounds were called active. Another 24% or so got no clear call; they are omitted. The call rests on the fitted dose curve; in most records, active means well fitted curve in the direction sought with a large enough effect; inconclusive means small, poorly fitted or top-dose-only effect, or effect the other way; inactive means no such curve, though single readings can be large or run the other way. The list shows a part of the results.

Target: Cytochrome P450 1A2 (Homo sapiens) (UniProt P05177)
Assay: Cytochrome panel assay with activity outcomes
Details: recombinant CYP, pro-luciferin dealkylation, luminescence, p450-cyp1a2; series mostly up to 57.1 µM; activity, negative = inhibition: at the top concentration
On the % scale 0 is the no-effect control and ±100 the full control effect.

Sequence of Cytochrome P450 1A2 (Homo sapiens) (P05177 whole entry, looked up): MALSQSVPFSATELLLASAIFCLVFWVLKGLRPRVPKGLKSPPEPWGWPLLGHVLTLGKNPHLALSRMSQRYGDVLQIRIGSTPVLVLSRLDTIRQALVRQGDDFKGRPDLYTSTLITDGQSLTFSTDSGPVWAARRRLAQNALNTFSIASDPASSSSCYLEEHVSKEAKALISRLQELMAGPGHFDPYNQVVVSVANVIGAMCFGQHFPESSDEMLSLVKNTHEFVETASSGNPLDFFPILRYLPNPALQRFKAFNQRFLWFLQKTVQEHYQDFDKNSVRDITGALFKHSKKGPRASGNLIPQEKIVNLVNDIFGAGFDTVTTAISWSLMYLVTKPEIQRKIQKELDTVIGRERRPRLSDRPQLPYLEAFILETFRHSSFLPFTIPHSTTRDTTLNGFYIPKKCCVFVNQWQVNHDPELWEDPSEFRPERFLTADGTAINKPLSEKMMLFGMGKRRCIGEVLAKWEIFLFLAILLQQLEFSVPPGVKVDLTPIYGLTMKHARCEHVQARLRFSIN

SMILES | activity, negative = inhibition | AC50
COc1ccc2[nH]cc(CCN(C)C)c2c1 | – | 15.8 µM (active)
Cc1cc(C)nc(NC2=NCCS2)n1 | – | 12.6 µM (active)
c1cc(N2CCCC3(CCNCC3)C2)ccn1 | -4.56% (inactive) | –
N[C@H](Cc1o[nH]c(=O)c1Cl)C(=O)O | -9.1% (inactive) | –
C[N+]1([O-])[C@H]2CC[C@H]1CC(OC(=O)[C@@H](CO)c1ccccc1)C2 (stereo not given in full) | 0.783% [at 2.29 µM] (inactive) | –
CNC(=O)Oc1ccc2c(c1)[C@@]1(C)CCN(C)[C@@H]1N2C | -6.82% [at 25.6 µM] (inactive) | –
CC(C)[C@H](CO)Nc1nc(Nc2cccc(Cl)c2)c2ncn(C(C)C)c2n1 | – | 0.316 µM (active)
C=Cn1ccnc1P(=S)(c1nccn1C=C)C1CCCCC1 | – | inactive
C[C@]12CC[C@H]3c4ccc(O)cc4CC[C@@H]3[C@H]1CC[C@@H]2OP(=O)(O)O | -11.2% [at 2.29 µM] (inactive) | –
CN1C(=O)C(=Cc2ccccc2Oc2ccc(Cl)c(F)c2)C(=O)N(C)C1=O | – | 22.4 µM (active)
CCOC(=O)C1=C(C)OC(N)=C(C#N)C12C(=O)N(C)c1ccccc12 (stereo not given) | 10.1% (inactive) | –
COc1ccccc1CC1C(=O)C2CCN1CC2 (stereo not given) | – | inactive
[N-]=[N+]=NCC(=O)c1c[nH]c(=O)[nH]c1=O | 0.0946% [at 2.29 µM] (inactive) | –
CC(C)(C)NC[C@H](O)c1ccccc1Cl | -1.39% (inactive) | –
Nc1ccncc1 | -10.7% (inactive) | –
O=C(O)/C=C(\CC(=O)O)C(=O)O | -6.78% [at 11.4 µM] (inactive) | –
COC(=O)[C@@H](N)CCCN=C(N)N[N+](=O)[O-] | -23.3% (inactive) | –
CCC1=C(C[C@H]2NCCc3ccccc32)C[C@@H]2c3cc(OC)c(OC)cc3CCN2C1 | -7.08% [at 11.4 µM] (inactive) | –
CNC(=O)OCC[N+](C)(C)C | 10.7% (inactive) | –
O=C(Oc1ccccc1)N1CCC2(CCCN(C(c3ccccc3)c3ccccc3)C2)CC1 | 6.99% (inactive) | –
Nc1ccc(S(=O)(=O)c2ccc(NCN3C(=O)NC(=O)C(=O)C3=O)cc2)cc1 | -12.8% [at 11.4 µM] (inactive) | –
CS(=O)(=O)O[C@H]1CN2CCC1CC2 | -18.7% [at 11.4 µM] (inactive) | –
c1ccc(CN2CCCC3(CCNCC3)C2)cc1 | – | inactive
CNC(C)(C)Cc1ccccc1 | -1.89% [at 25.6 µM] (inactive) | –

SMILES | activity, negative = inhibition | AC50
CC(=NCCN1CCOCC1)c1c(O)n(Cc2ccccc2)c(=O)[nH]c1=O | -26.8% (inactive) | –
COc1cc2c(c(OC)c1OC)-c1ccc(O)c(=O)cc1[C@H](N)CC2 | -4.6% [at 25.6 µM] (inactive) | –
CC1=C2C(=O)[C@@H]3[C@@H](CC=C4C[C@@H](O)CC[C@@]43C)[C@H]2CC[C@@]12O[C@H]1C[C@H](C)CN[C@H]1[C@@H]2C | -16.8% [at 11.4 µM] (inactive) | –
NCCCP(=O)(O)O | 3.53% (inactive) | –
C#CCN(C)[C@H](C)Cc1ccccc1 | – | 12.6 µM (active)
CC(=O)NCCc1c[nH]c2ccccc12 | – | 15.8 µM (active)
CCOCCN1CCC(OC(C)=O)C(C)C1 (stereo not given) | -3.38% (inactive) | –
CC(=O)OC1N=C(c2ccccc2)c2cc(Br)ccc2N(C)C1=O (stereo not given) | -4.73% (inactive) | –
CS(=O)(=O)N1CCCC(C(=O)N2CCC3(CC2)OCCO3)C1 (stereo not given) | -9.06% (inactive) | –
CC1=NN(c2ccc(S(=O)(=O)O)cc2C)C(=[OH+])[C@H]1N=Nc1cc(S(=O)(=O)O)ccc1C(=O)O.O.[Cr] | -12.7% [at 11.4 µM] (inactive) | –
O=C(Nc1ccc(Cl)cc1C(=O)c1ccccc1)c1ccco1 | – | 2.51 µM (active)
O=C(O)C[O][Sb][O]CC(=O)O | -7.83% [at 2.29 µM] (inactive) | –
c1ccc(CN2CCN(Cc3ccc4c(c3)OCCO4)CC2)cc1 | -22.8% (inactive) | –
COc1cc(C=C(C#N)C#N)cc(O)c1O | – | 12.6 µM (active)
CCCCCCCCCOc1ccc2[nH]cc(CCN)c2c1 | – | 0.0398 µM (active)
c1ccc(CCCCN2CCC(c3ccccc3)CC2)cc1 | – | 15.8 µM (active)
O=C(C[n+]1ccc2ccccc2c1)c1ccc2ccc3ccccc3c2c1 | – | 2.51 µM (active)
Clc1ccc(C2=CCC[C@H]3CC[C@@H]2N3)cn1 | – | 15.8 µM (active)
O=C1C2CCN(CC2)C1(CO)CO | -15.4% [at 11.4 µM] (inactive) | –
O=C(O)C(C(=O)O)P(=S)(S)c1ccccc1 (stereo not given) | -13.3% [at 11.4 µM] (inactive) | –
N[C@H]1C[C@H]1c1ccccc1 | – | 5.01 µM (active)
CC(C)C[C@H](NP(=O)(O)O[C@@H]1O[C@@H](C)[C@@H](O)[C@@H](O)[C@H]1O)C(=O)N[C@@H](Cc1c[nH]c2ccccc12)C(=O)O | – | inactive
COC(=O)c1[nH]c2ccc(Br)cc2c1NC(=O)Oc1ccccc1 | – | 0.0631 µM (active)
O=P(O)(O)c1ccccc1 (tested in a mixture with another compound) | 7.14% [at 11.4 µM] (inactive) | –

SMILES | activity, negative = inhibition | AC50
C=C(CC1(C(C)NP(=O)(c2ccccc2)c2ccccc2)CC1)c1ccccc1 (stereo not given) | – | 15.8 µM (active)
NC(=O)c1ccc(C(=O)Nc2ccc([As](=O)(O)O)cc2)cc1 | -13.8% [at 2.29 µM] (inactive) | –
CCC(=Nc1cc(OC)ccc1OC)c1c(O)[nH]c(=O)[nH]c1=O | – | 14.1 µM (active)
C[C@]1(C(=O)O)[C@@H]2CC[C@@H](O2)[C@@]1(C)C(=O)O | 5.07% (inactive) | –
NCCc1c[nH]c2ccccc12 | – | 3.16 µM (active)
CN1CCCC2(CCN(C(=O)c3csnn3)CC2)C1 | -5.37% (inactive) | –
CN1CCN(c2ccc([N+](=O)[O-])c(N/N=C3\CN4CCC3CC4)c2)CC1 | -11.9% (inactive) | –
O=[As](O)(O)c1ccc2nc3cc([As](=O)(O)O)ccc3nc2c1 | -15.1% [at 11.4 µM] (inactive) | –
C[C@H](Br)CN(C[C@H](C)Br)c1ccc2c(c1)Cc1ccccc1-2 | – | 3.16 µM (active)
O[C@H](CN1CC1)[C@@H](O)CN1CC1 | 1.6% [at 11.4 µM] (inactive) | –
COc1cc(CCN)ccc1O | -19.4% (inactive) | –
CC(=O)OC1=CC2=CC[C@H]3[C@H]4CCC(=O)[C@@]4(C)CC(=O)[C@]3(S)[C@]2(C)CC1 | -9.43% [at 2.29 µM] (inactive) | –
CN(C)CCC(=O)[C@@]1(O)CC[C@H]2[C@H]3CC=C4C[C@@H](O)CC[C@]4(C)[C@H]3CC[C@]21C | -5.71% [at 11.4 µM] (inactive) | –
CCS(=O)(=O)Nc1cccc(C(=C2CCCCC2)c2cnc[nH]2)c1 | – | 0.316 µM (active)
Cc1ccccc1OCCN=Cc1c(O)n(C)c(=O)n(C)c1=O | – | 12.6 µM (active)
Cn1cccc1CNCCc1ccccc1 | -5.77% (inactive) | –
Nc1nc2ccc(Cl)cc2c2nc(-c3ccco3)nn12 | – | 0.0631 µM (active)
CN1C(=O)C(C2c3ccccc3C(=O)N2Cc2ccc([N+](=O)[O-])cc2)C(=O)N(C)C1=O (stereo not given) | -15.7% (inactive) | –
CC(C)(C)C(=O)CP(=O)(O)O | -9.4% [at 11.4 µM] (inactive) | –
O=S(=O)(c1ccccc1)N1CCCCC1c1cccnc1 (stereo not given) | -6.92% (inactive) | –
CN(C)CCCc1cccnc1 | -10.2% [at 2.29 µM] (inactive) | –
CC(C)CNC(=S)NC1CC2CCCC(C1)N2Cc1ccco1 (stereo not given) | 4.27% (inactive) | –
CC[C@@H]1[C@@H]2C[C@H]3[C@H]4N(C)c5ccccc5[C@@]45C[C@@H]([C@@H]2[C@@H]5O)N3[C@H]1O | -7.35% [at 25.6 µM] (inactive) | –
CN[C@H](Cc1ccccc1)c1cccc(OC)c1O | -11.6% [at 11.4 µM] (inactive) | –

SMILES | activity, negative = inhibition | AC50
CCOP(=O)(CN(CC)CCNP(=O)(OCC)OCC)OCC | – | inactive
CN(C)[C@@H]1C(=O)C(C(N)=O)=C(O)[C@]2(O)C(=O)C3=C(O)c4c(O)cccc4[C@@](C)(O)[C@H]3[C@H](O)[C@@H]12 | -18.3% [at 25.6 µM] (inactive) | –
C=C1CC[C@H](O)C/C1=C/C=C1\CCC[C@]2(C)[C@H]1CC[C@H]2[C@@H](C)CCCC(C)C | -3.1% [at 25.6 µM] (inactive) | –
CCC1(CCSC(=N)N)C(=O)NC(=O)NC1=O | -10.9% [at 2.29 µM] (inactive) | –
CNC(=S)NC1CC2CCCC(C1)N2CC(C)C (stereo not given) | 8.76% (inactive) | –
C[C@H](CN(C)C)C(C#N)(c1ccccc1)c1ccccc1 | -3.45% [at 2.29 µM] (inactive) | –
NC(=O)CN1C[C@@H](O)CC1=O | 4.16% (inactive) | –
Oc1ccc2c3c1O[C@H]1c4oc5ccccc5c4C[C@]4(O)[C@H](C2)N(CC2CC2)CC[C@@]314 | -3.2% (inactive) | –
c1csc(CN2CC[C@@]3(CCCNC3)C2)n1 | -12.5% (inactive) | –
CC[C@@]1(c2ccc(N)cc2)CCC(=O)NC1=O | – | inactive
CNCCCc1ccccc1 | -2.27% (inactive) | –
O=c1[nH]cnc2[nH]cc(CN3CCCCC3)c12 | -11.6% [at 11.4 µM] (inactive) | –
CC(O)(CS(=O)(=O)c1ccccc1)C(=O)Nc1cccc(C(F)(F)F)c1 (stereo not given) | -24.9% (inactive) | –
CCN(CC)c1ncnc2c1ncn2[C@@H]1O[C@@H](COP(=O)(O)OP(=O)(O)C(Br)(Br)P(=O)(O)O)[C@H](O)[C@@H]1O | – | inactive
CCN(CC)C(=O)N[C@H]1C[C@H]2c3cccc4[nH]cc(c34)C[C@@H]2N(C)C1 | -12.5% (inactive) | –
CC[C@@H]1CN2CCc3cc(OC)c(OC)cc3[C@H]2C[C@@H]1C[C@@H]1NCCc2cc(OC)c(OC)cc21 | – | inactive
Fc1ccc(CCNCc2ccc(Cl)c(Cl)c2)cc1 | – | 2.24 µM (active)
O=C(Oc1ccccc1)N1CCC2(CC1)CN(C(c1ccccc1)c1ccccc1)C2 | -14.2% (inactive) | –
CCCCc1ccc(C(=O)O)nc1 | -5.09% [at 25.6 µM] (inactive) | –
c1cncc(CNc2cc(-c3ccc4c(c3)OCO4)ncn2)c1 | – | 0.251 µM (active)
CCCCC1(CCCC)C(=O)NC(=Nc2cccc(C)c2)NC1=O | -9.88% (inactive) | –
COc1cc([C@H]2c3cc4c(cc3[C@@H](O)[C@@H]3COC(=O)[C@H]23)OCO4)cc(OC)c1OC | -17.3% (inactive) | –
COc1ccc2[nH]cc(CCN)c2c1 | – | 1.58 µM (active)
